This is an account of results in PubChem BioAssay (EPA / NIEHS).

The structures appear in SMILES notation. Activity calls are given as the source filed them. How the source made its calls: active means hit-call score of the fitted dose curve at least 0.9, where 1 is the maximum; inactive means score below 0.9.

Read-out in the experiment: Pselectin, SELP (gene 6403)
In words: BSK_4H_Pselectin: BioMAP Diversity Plus: 4H Assay for Pselectin Biomarker Activity (AID 2283026). To be noted: primary human endothelial cells (HUVEC); actives raise or lower the signal. As for the experimental part:
BSK_4H is a cell-based, multiplexed-readout assay that uses umbilical vein endothelium, a human vascular primary cell, with measurements taken at 24 hours after chemical dosing in a 96-well plate.BSK_4H_Pselectin is an assay component measured in the BSK_4H assay. It measures P-Selectin antibody related to regulation of gene expression using ELISA technology.Data from the assay component BSK_4H_Pselectin was analyzed into 1 assay endpoint. This assay endpoint, BSK_4H_Pselectin, was analyzed with bidirectional fitting relative to DMSO as the negative control and baseline of activity. Using a type of binding reporter, gain or loss-of-signal activity can be used to understand changes in the signaling as they relate to the gene SELP. Furthermore, this assay endpoint can be referred to as a primary readout, because this assay has produced multiple assay endpoints where this one serves a signaling function. To generalize the intended target to other relatable targets, this assay endpoint is annotated to the cell adhesion molecules intended target family, where the subfamily is selectins.
The levels of cell surface (or secreted, indicated by the prefix "s") biomarker endpoints were measured by ELISA. Overt cytotoxicity to cells in confluent adherent cultures (all systems other than the BT system) was assessed by measuring total protein levels using sulforhodamine B (SRB) staining in parallel cultures at the time of biomarker measurements, indicated as SRB endpoints. For proliferation assays for adherent cell types, individual cell types are cultured at sub-confluence and relative cell numbers quantified by SRB staining at time points optimized for each system (48 h: 3C and CASM3C systems; 72 h: BT and HDF3CGF systems; 96 h: SAg system). SRB was performed by staining cells with 0.1% SRB after fixation with 10% TCA and reading wells at 560 nm.Viability and proliferation of PBMC (T cells) was quantified by Alamar Blue reduction for the SAg and BT systems. For PBMC viability (referred to as PBMC Cytotoxicity within the assay endpoint names), cells were plated (75,000/well in a 96-well plate) and then chemical samples added for 1 h before addition of activators, SEB and TSST-1 (20 ng/mL final concentration each). Cells were incubated for 90 h. Then, Alamar Blue (20 uL/well) (Invitrogen, Cat DAL1100) was added for 6 h, and the plates were read with a fluorescence microplate reader at 546/580 nm (excitation/emission). For PBMC proliferation, cells were plated and activated as above but incubated for only 16 h prior to addition of Alamar Blue. Plates were read after 6 h.
On to `NC=O`, for which the result was inactive.
Still for that read-out and setting: as for `OCC(CO)n1cnc(-c2ccc(F)cc2)c1-c1ccnc(Oc2ccccc2)n1`, the entry is “inactive”; as for `CC(=O)OC1CC(C)OC(C)O1` (stereo not given), “inactive”.
Still for that read-out and setting: as for `CCCCc1nc2cccnc2n1Cc1ccc(-c2ccccc2-c2nnn[nH]2)cc1`, the entry is “inactive”; as for `Cn1cnc2c1c(=O)[nH]c(=O)n2C`, “inactive”; as for `CC(C)c1cccc(C(C)C)c1NC(=O)NS(=O)(=O)c1cc(C(C)(C)O)co1`, “inactive”.
With `CCCCCCC(CCCCCCCCCCC(=O)OCC(COC(C)=O)OC(C)=O)OC(C)=O` (stereo not given), the outcome was inactive.
Turning to `CC(COCC(C)OC(=O)c1ccccc1)OC(=O)c1ccccc1` (stereo not given), the result was inactive.
As for `CCc1cc(C2=C(C(=O)O)N(c3ccccc3C(F)(F)F)S(=O)(=O)c3ccccc32)cc2c1OCO2`, the outcome was inactive.
In the case of `CCCC(=O)O`, the result was inactive.
Still for that read-out and setting: as for `Cc1cc(Cc2ccc(N)c(C)c2)ccc1N`, the entry is “inactive”; as for `O=NO`, “inactive”.
On to `c1ccc2occc2c1`, for which the outcome was inactive.
On the same count and under the same terms, as for `CCCC[C@H]1CN(CC2CCOCC2)C(=O)OC12CCN(C1(C)CCN(C(=O)c3c(C)ncnc3C)CC1)CC2`, the entry is “inactive”.
With `CCC(C)N(C)C(=O)c1cc2ccccc2c(-c2ccccc2Cl)n1` (stereo not given), the result was inactive.
Same read-out and setting: as for `CC(N)=O`, the entry is “inactive”; as for `CC(=O)[C@@]1(O)CC[C@H]2[C@@H]3CCC4=CC(=O)CC[C@]4(C)[C@H]3CC[C@@]21C`, “inactive”.
On the same count and under the same terms, as for `OCC(O)CO`, the entry is “inactive”; as for `CO[C@@H]1COCC[C@@H]1N[C@@H]1CC[C@@](C(=O)N2CCc3ncc(C(F)(F)F)cc3C2)(C(C)C)C1`, “inactive”; as for `CC(=O)S[C@H](C(=O)N[C@H]1Cc2ccccc2[C@H]2CCC[C@@H](C(=O)O)N2C1=O)C(C)C`, “inactive”.
On the same count and under the same terms, as for `CC(=O)O`, the entry is “inactive”; as for `COc1ccc(C(=O)Nc2nc3ccccc3c(NCc3ccccc3)c2C#N)cc1`, “inactive”.
`CCc1nc(N)nc(N)c1-c1ccc(Cl)cc1`: the result was inactive.
On the same count and under the same terms, as for `NC1CCCCC1`, the entry is “inactive”.
The same measure, in the same setting: as for `CC1(C)C(=O)NC(=O)N1CO`, the entry is “inactive”.
As usually defined, the AC50 is the concentration giving half of the maximal activity seen. As for `Oc1ccccc1O`, the AC50 was 9.58 µM (active).
As for `CC(C)(C)c1ccccc1`, the outcome was inactive.
Regarding `O=C(O)CN(CC(=O)O)CC(=O)O`, the result was inactive.
In the case of `CCN(CC)CCOc1ccc(C(=C(Cl)c2ccccc2)c2ccccc2)cc1`, the AC50 was 8.24 µM (active).
Consider `Cc1cn([C@H]2C=C[C@@H](CO)O2)c(=O)[nH]c1=O`, for which the outcome was inactive.
The same measure, in the same setting: as for `CSc1ccc(Oc2ccc(S(N)(=O)=O)cc2CN(C)C)cc1C`, the entry is “inactive”.
For the molecule `C/C=C/C=C/C(=O)O`, the result was inactive.
On the same count and under the same terms, as for `CC1=C(C)S(=O)(=O)CCS1(=O)=O`, the entry is “inactive”; as for `CCOCCOCCO`, “inactive”.
The same measure, in the same setting: as for `C/C=C/c1ccc(OC)cc1`, the entry is “inactive”.
`CN(C)CCCN1c2ccccc2Sc2ccc(Cl)cc21`: the AC50 is 35.9 µM (active).
On to `CC(C)NCC(O)c1ccc(O)c(O)c1` (stereo not given), for which the result was inactive.
For the molecule `CCCCCCC(C=O)=Cc1ccccc1`, the AC50 was 31.1 µM (active).
Take `COc1ccc(OC(F)(F)F)cc1CN[C@H]1CCCN[C@H]1c1ccccc1`: the outcome was inactive.
For `Oc1ccc(O)cc1`, the AC50 is 20 µM (active).
